Source: PubChem BioAssay (NCI)
About 83,000 compounds went through this panel and 20% of them were active in at least one assay; those are over-represented in the sample as a whole.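 The test compound was applied at a single concentration to cells in 96-well plates for 48 hours, and percent growth was recorded.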 The source made the active and inactive calls. Rule for the calls: active = growth percent below 10; inactive = the rest.

How the values were obtained:
Test in all cases: NCI-60 one-dose screen, 48 h (100 = growth as untreated, 0 = no growth, -100 = all killed)
Details in all cases: 10 µM unless noted
SK-MEL-2 melanoma = test system: SK-MEL-2 melanoma
EKVX NSCLC = test system: EKVX NSCLC
SN12C renal = test system: SN12C renal
UO-31 renal = test system: UO-31 renal
TK-10 renal = test system: TK-10 renal
ACHN renal = test system: ACHN renal
CAKI-1 renal = test system: CAKI-1 renal
A498 renal = test system: A498 renal
CCRF-CEM leukemia = test system: CCRF-CEM leukemia
MOLT-4 leukemia = test system: MOLT-4 leukemia

Measured: growth

Cc1nn(-c2ccccc2)c(Cl)c1/C=C/C(=O)c1ccc(F)cc1
active: CCRF-CEM leukemia 4.52%
inactive: SK-MEL-2 melanoma 92.8% | EKVX NSCLC 93.1% | SN12C renal 88.9% | UO-31 renal 79.1% | TK-10 renal 101% | ACHN renal 97.5% | CAKI-1 renal 95.9% | A498 renal 81.5% | MOLT-4 leukemia 20.7%

COc1ccc(C(=O)c2nc3ccccc3n2CC(=O)c2ccc(Cl)cc2)cc1
inactive: SK-MEL-2 melanoma 63.5% | EKVX NSCLC 86% | SN12C renal 45.5% | UO-31 renal 45.6% | TK-10 renal 51.7% | ACHN renal 48.6% | CAKI-1 renal 23.7% | A498 renal 72.5% | CCRF-CEM leukemia 13.8% | MOLT-4 leukemia 17.2%

C=C(CBr)[C@@H]1CC[C@]2(COC(C)=O)CC[C@]3(C)[C@H](CC[C@@H]4[C@@]5(C)CCCNC(C)(C)[C@@H]5CC[C@]43C)[C@@H]12
inactive: SK-MEL-2 melanoma 59.4% | EKVX NSCLC 46.9% | SN12C renal 48% | UO-31 renal 29.6% | TK-10 renal 41.1% | ACHN renal 39.5% | CAKI-1 renal 37.5% | A498 renal 49.4% | CCRF-CEM leukemia 33.8% | MOLT-4 leukemia 10.9%

Clc1ccc(-c2ccc(CNCC3CCNCC3)o2)c(-c2ccccc2)c1
active: SK-MEL-2 melanoma -75.7% | EKVX NSCLC -15% | SN12C renal -75.6% | UO-31 renal -95.1% | TK-10 renal -85.3% | ACHN renal -96.8% | CAKI-1 renal -85.3% | A498 renal 6.29% | CCRF-CEM leukemia -62.7% | MOLT-4 leukemia -62.7%

O=C(CCN1CCCC1)c1ccc([N+](=O)[O-])cc1
inactive: SK-MEL-2 melanoma 111% | EKVX NSCLC 97.5% | SN12C renal 106% | UO-31 renal 87.3% | TK-10 renal 101% | ACHN renal 106% | CAKI-1 renal 97.3% | A498 renal 92.9% | CCRF-CEM leukemia 103% | MOLT-4 leukemia 113%

COc1ccc(C(=O)NNc2nc(Cl)nc(N3CCN(C(c4ccccc4)c4ccccc4)CC3)n2)cc1
active: CCRF-CEM leukemia -8.69% | MOLT-4 leukemia -39.2%
inactive: SK-MEL-2 melanoma 48.8% | EKVX NSCLC 82.4% | SN12C renal 21.1% | UO-31 renal 87% | TK-10 renal 95% | ACHN renal 22.8% | CAKI-1 renal 21.2%

c1ccc2c(-c3nccs3)c[nH]c2c1
inactive: SK-MEL-2 melanoma 112% | EKVX NSCLC 88.6% | SN12C renal 98.3% | UO-31 renal 85.1% | TK-10 renal 84.4% | ACHN renal 97.6% | CAKI-1 renal 95.6% | CCRF-CEM leukemia 111%

O=C(Cn1c[n+](CC(=O)c2ccc(-c3ccccc3)cc2)c2ccccc21)Nc1cccc2cccnc12
inactive: SK-MEL-2 melanoma 19.4% | EKVX NSCLC 47.6% | SN12C renal 14.9% | UO-31 renal 67.9% | TK-10 renal 88.5% | ACHN renal 90.1% | CAKI-1 renal 44.8% | CCRF-CEM leukemia 10.5%

C[C@H]1[C@H](C)CC[C@]2(C(=O)NCC#CCN3CCN(C)CC3)CC[C@]3(C)C(=CC[C@@H]4[C@@]5(C)Cc6c([nH]c7ccccc67)C(C)(C)[C@@H]5CC[C@]43C)[C@H]12
inactive: SK-MEL-2 melanoma 105% | EKVX NSCLC 86.5% | SN12C renal 81.2% | UO-31 renal 67.6% | TK-10 renal 88.8% | ACHN renal 96.3% | CAKI-1 renal 91.9% | CCRF-CEM leukemia 66.7%

CCOc1cccc(-c2nc(N)nc(Nc3ccccc3SSc3ccccc3Nc3nc(N)nc(-c4cccc(OCC)c4)n3)n2)c1
inactive: SK-MEL-2 melanoma 98.1% | EKVX NSCLC 60.5% | SN12C renal 32.9% | TK-10 renal 102% | ACHN renal 59.5% | CCRF-CEM leukemia 46.5%
active: UO-31 renal -25.5% | CAKI-1 renal 8.02%

COc1ccc(C(=O)Cn2c(C(=O)c3ccccc3)nc3ccccc32)cc1
active: MOLT-4 leukemia 7.92%
inactive: SK-MEL-2 melanoma 64.2% | EKVX NSCLC 71.2% | SN12C renal 43% | UO-31 renal 32.7% | TK-10 renal 59.6% | ACHN renal 46.1% | CAKI-1 renal 24% | A498 renal 46.8%

COc1cc(C=O)ccc1OC1OC(COC(C)=O)C(OC(C)=O)C(OC(C)=O)C1OC(C)=O (stereo not drawn)
inactive: SK-MEL-2 melanoma 98.6% | EKVX NSCLC 99.9% | SN12C renal 97.9% | UO-31 renal 93.1% | TK-10 renal 107% | ACHN renal 107% | CAKI-1 renal 98.8% | CCRF-CEM leukemia 54.9% | MOLT-4 leukemia 110%

COc1cc2nc(-c3ccc(Cl)cc3)cc(OCCCN3CCCCC3)c2cc1OC
active: CAKI-1 renal 0.0525%
inactive: SK-MEL-2 melanoma 65.7% | EKVX NSCLC 66.2% | SN12C renal 41.8% | UO-31 renal 41.8% | TK-10 renal 89.9% | ACHN renal 34% | CCRF-CEM leukemia 49%

COc1cc2cc(CN3CCN(c4nccc(-c5ccc6ccccc6c5)n4)CC3)c(=O)[nH]c2cc1OC
inactive: SK-MEL-2 melanoma 97.8% | EKVX NSCLC 94.5% | SN12C renal 51.7% | UO-31 renal 74.9% | TK-10 renal 91% | ACHN renal 75.7% | CAKI-1 renal 99.5% | CCRF-CEM leukemia 49.1%

COCCCN1CC(O)=C(c2nc(-c3ccc(C)cc3)cs2)C1=N
inactive: SK-MEL-2 melanoma 113% | EKVX NSCLC 97.3% | SN12C renal 92.9% | UO-31 renal 80.6% | TK-10 renal 138% | ACHN renal 111% | CAKI-1 renal 96.1% | A498 renal 93.3% | MOLT-4 leukemia 86.4%

Cc1cccc(-c2cn3ccnc3c(-c3ccc4ncn(Cc5ccccc5)c4c3)n2)c1
inactive: SK-MEL-2 melanoma 93.7% | EKVX NSCLC 77.7% | SN12C renal 95.3% | UO-31 renal 58.3% | TK-10 renal 110% | ACHN renal 87.6% | CAKI-1 renal 75.2% | A498 renal 77.9% | CCRF-CEM leukemia 78.9% | MOLT-4 leukemia 63.1%

O=C(Nc1ccccc1C(=O)N/N=C(\c1ccccc1)c1ccccn1)c1ccc(F)cc1
active: UO-31 renal 1.98% | CAKI-1 renal 5.29% | CCRF-CEM leukemia 4.15%
inactive: SK-MEL-2 melanoma 37.2% | EKVX NSCLC 16.8% | SN12C renal 26.6% | TK-10 renal 49.1% | ACHN renal 14.1%

CCOC(=O)c1ccc2c(c1)ncn2-c1ccc(NC(=O)Nc2cccc(C)c2)cc1
inactive: SK-MEL-2 melanoma 85.4% | EKVX NSCLC 84.7% | SN12C renal 69.6% | UO-31 renal 66.6% | TK-10 renal 123% | ACHN renal 66.7% | CAKI-1 renal 74.6% | CCRF-CEM leukemia 45.8%

COCc1cnccc1NC1CCCCCC1
inactive: SK-MEL-2 melanoma 107% | EKVX NSCLC 102% | SN12C renal 99.4% | UO-31 renal 86.3% | TK-10 renal 94.1% | ACHN renal 108% | CAKI-1 renal 94.4% | A498 renal 84.4% | CCRF-CEM leukemia 101% | MOLT-4 leukemia 94.4%

COc1ccc(C/C(=C(\C)c2ccc(OCCN3CCCC3)cc2)c2ccc(OCCN3CCCC3)cc2)cc1
active: CCRF-CEM leukemia 0.621%
inactive: SK-MEL-2 melanoma 102% | EKVX NSCLC 81.3% | SN12C renal 73.8% | UO-31 renal 53.4% | TK-10 renal 87.3% | ACHN renal 54.1% | CAKI-1 renal 80.7%

Fc1ccc(-c2cn3c(nc4ccccc43)c(-c3ccccc3)n2)cc1
inactive: SK-MEL-2 melanoma 109% | EKVX NSCLC 108% | SN12C renal 89.2% | UO-31 renal 80.4% | TK-10 renal 113% | ACHN renal 92.7% | CAKI-1 renal 84.9% | A498 renal 111% | MOLT-4 leukemia 92.4%

C=C1C(=O)O[C@H]2[C@H]1CC/C(CNC(=O)C(C)c1ccc(CC(C)C)cc1)=C\CC[C@@]1(C)O[C@@H]21 (stereo partly drawn)
active: EKVX NSCLC 0% | SN12C renal -0.803% | UO-31 renal -99.7% | TK-10 renal -61% | ACHN renal -95.9% | CAKI-1 renal -7.71% | CCRF-CEM leukemia -1.13%
inactive: SK-MEL-2 melanoma 32.9%

CCN(CC)CCCC(C)Nc1cc(O)cc2cccnc12 (stereo not drawn)
inactive: SK-MEL-2 melanoma 135% | EKVX NSCLC 106% | SN12C renal 85.7% | UO-31 renal 83.4% | TK-10 renal 122% | ACHN renal 102% | CAKI-1 renal 109% | CCRF-CEM leukemia 108%

O=C(Cc1ccc(/C=C/C(=O)c2nccs2)cc1)Nc1ccccc1
inactive: SK-MEL-2 melanoma 105% | EKVX NSCLC 103% | SN12C renal 91.9% | UO-31 renal 89.1% | TK-10 renal 98.8% | ACHN renal 96.5% | CAKI-1 renal 99.9% | CCRF-CEM leukemia 14.4%
active: MOLT-4 leukemia 6.27%

COc1cc2c(cc1OC)C(=O)/C(=C/c1cc(C)c(O)c(C)c1)S2
inactive: SK-MEL-2 melanoma 42.6% | EKVX NSCLC 40.8% | SN12C renal 50.4% | UO-31 renal 54.8% | TK-10 renal 66% | ACHN renal 45.3% | CAKI-1 renal 43.9% | CCRF-CEM leukemia 17.1%

O=C(Cc1ccccc1)NNc1nc(Cl)nc(N2CCN(C(c3ccccc3)c3ccccc3)CC2)n1
inactive: SK-MEL-2 melanoma 99.8% | EKVX NSCLC 91.9% | SN12C renal 97.1% | UO-31 renal 96.7% | TK-10 renal 96% | ACHN renal 94.9% | CAKI-1 renal 84.4% | CCRF-CEM leukemia 11.1%

CN1C(=O)NC(c2ccc3c(c2)OCO3)C=C1c1ccccc1 (stereo not drawn)
inactive: SK-MEL-2 melanoma 100% | EKVX NSCLC 95.4% | SN12C renal 89% | UO-31 renal 64.7% | TK-10 renal 85% | ACHN renal 105% | CAKI-1 renal 82.8% | CCRF-CEM leukemia 87.2% | MOLT-4 leukemia 94.3%

O=C(Cc1ccc(/C=C/C(=O)c2ncc[nH]2)cc1)Nc1ccc(Cl)cc1
active: SN12C renal 7.28% | UO-31 renal 2.84% | CCRF-CEM leukemia -6.35%
inactive: SK-MEL-2 melanoma 94.9% | EKVX NSCLC 65.2% | TK-10 renal 59.8% | ACHN renal 42.7% | CAKI-1 renal 32.1%

CCCCNC(=O)Oc1ccc(/C(=C(\C)c2ccccc2)c2ccc(OCCN3CCCCC3)cc2)cc1
inactive: SK-MEL-2 melanoma 72.7% | EKVX NSCLC 76.2% | SN12C renal 70.7% | UO-31 renal 40.4% | TK-10 renal 85.3% | ACHN renal 90.1% | CAKI-1 renal 46.9% | CCRF-CEM leukemia 66.3%

CN1C(N2CCN(S(=O)(=O)c3ccccc3)CC2)=NS(=O)(=O)c2ccccc21
inactive: SK-MEL-2 melanoma 56.7% | EKVX NSCLC 111% | SN12C renal 90.7% | UO-31 renal 72.4% | TK-10 renal 114% | ACHN renal 106% | CAKI-1 renal 104% | A498 renal 155% | CCRF-CEM leukemia 118% | MOLT-4 leukemia 178%
